Anthrax LT inh: inhibitors of anthrax lethal toxin internalization. Cells, anthrax lethal toxin internalization, FRET ratio (460/530). Potency, µM (series often up to 40 µM), for the others: top-dose activity change, negative = inhibition, usual class: inhibitors. 70,000 compounds, 0.67% hits. AID 912; note: % is set by controls: 0 for no effect and ±100 for the full control effect; nearly all actives have a fitted effect of over 50% in size
AmpC det inh: blocks E. coli AmpC beta-lactamase in presence of detergent; purified AmpC, nitrocefin hydrolysis with detergent; Potency, µM (titrated, usually from 28.7 µM), without a hit: at the top dose activity change, negative = inhibition; 71,000 compounds, 0.09% hits; active = well fitted curve in the direction sought with a large enough effect; inconclusive = small, poorly fitted or top-dose-only effect; note: % is set by controls: 0 for no effect and ±100 for the full control effect
Target sequence (P00811 whole entry, looked up): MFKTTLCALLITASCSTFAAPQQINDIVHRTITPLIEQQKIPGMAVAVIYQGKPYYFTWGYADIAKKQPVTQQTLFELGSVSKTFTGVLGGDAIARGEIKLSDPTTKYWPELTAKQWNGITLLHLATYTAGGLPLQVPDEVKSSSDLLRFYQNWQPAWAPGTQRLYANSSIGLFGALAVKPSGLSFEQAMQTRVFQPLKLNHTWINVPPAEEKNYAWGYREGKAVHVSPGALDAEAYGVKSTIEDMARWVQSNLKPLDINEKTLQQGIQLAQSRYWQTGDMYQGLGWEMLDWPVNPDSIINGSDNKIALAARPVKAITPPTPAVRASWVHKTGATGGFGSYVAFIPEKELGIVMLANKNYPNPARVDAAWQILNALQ
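E. coli AmpC (5.3 nM) in 20 mM phosphate pH 7.0 with 0.01% Triton X-100, preincubated 15 min RT with compound; nitrocefin (2 uL of 800 uM stock) hydrolysis followed by 480 nm absorbance every 20 s over 4 min.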
AmpC nodet inh: AmpC beta-lactamase inhibition, detergent-free assay; P00811; AmpC nitrocefin hydrolysis, absorbance 480 nm, no detergent; Potency, µM (highest dose often 28.7 µM), inactives show at the top dose activity change, negative = inhibition; 71,000 compounds, 1.8% hits; AID 585; note: % of control where 0% means no effect
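AmpC in 20 mM phosphate buffer pH 7.0 was preincubated 15 min at room temperature with compounds. Nitrocefin (800 uM stock) was then added and hydrolysis followed at 480 nm every 20 s for 4 min.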
SmPrx2 inh: blocks S. mansoni peroxiredoxin 2 enzymatic activity. Potency, µM. S. mansoni Prx2 activity coupled to TGR/GSH (TGR is thioredoxin glutathione reductase), NADPH fluorescence loss, qHTS. AID 448. 65,000 compounds, 0.07% hits
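Activity is read as the drop in NADPH fluorescence (365/450 nm), recorded every 30 sec for 8 min after H2O2 addition. Prx2 is coupled to TGR-driven NADPH oxidation through glutathione, in phosphate buffer pH 7.4.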
Starred values were filed as active, the others as inactive; ? = inconclusive; / = no result given; [ ] = another dose, or the depositor's remark. Most compounds without a hit are left out; they make up all but 2.4% or so of the library. Unless noted, calls come from the whole dose curve. Potency is the fitted concentration of half-maximal effect.

SMILES	Anthrax LT inh	AmpC det inh	AmpC nodet inh	SmPrx2 inh
CCCc1ccc(OCc2ccc(C(=O)N3CCN(c4ccccn4)CC3)o2)c(OC)c1	13µM*	-5%	125%	>57
Cc1ccc(S(=O)(=O)OC2CCN(C)CC2)cc1	-6%[8 µM]	-4%[5.75 µM]	-4%[5.75 µM]	>57
COc1ccccc1-n1c(SCC(=O)NC(C)(C)C)nc(O)cc1=O	?	-2%	-4%	>57
COc1ccc(CC(=O)Nc2cccc(-c3nnc(-c4cccc(C)c4)o3)c2)cc1OC	?	-3%	108%	>57
O=C(Nc1ncc(Br)s1)C(Cc1ccccc1)n1cccc1 (stereo unspecified)	?	3%	13µM*	>57
CCSc1nnc(NC(=O)c2ccc(Br)s2)s1	/	1%	10µM*	>57
C[C@H](Oc1ccccc1)C(=O)N[C@@H]1C(=O)N2[C@@H]1SC(C)(C)[C@@H]2C(=O)O	12%[3.58 µM]	0.63µM*	0.25µM*	>57
COc1ccc(-c2nc3cnc(N4CCNCC4)nc3n(-c3ccccc3)c2=O)cc1	?	2%	59%	>11
N[C@H](COP(=O)(O)O)C(=O)O	-8%	-2%	-2%	>57
Oc1ccc2c3c1O[C@H]1c4c(c5ccccc5n4Cc4ccccc4)C[C@]4(O)[C@H](C2)N(CC2CC2)CC[C@@]314	25µM*	-2%	35%	>57
CCN1CCCC1CNC(=O)c1cc2c(-c3cccc(OC)c3)nn(C)c2s1 (stereo unspecified)	16µM*	-3%	55%	>57
CC(C)N(Cc1nc(-c2ccccc2)no1)C(=O)CN(C)S(=O)(=O)c1ccccc1	-15%	-3%	73%	>57
CC1C(=O)OC2C(O)C34C5CC(C(C)(C)C)C36C(OC(=O)C6O)OC4(C(=O)O5)C12O (stereo unspecified)	-12%	-1%	8%	>57
CN1CCc2c(sc3c2C(=O)NC(c2cccc(OC(=O)c4cccs4)c2)N3)C1 (stereo unspecified)	?	12%	3.2µM*[single pt active]	>57
COc1cccc(C2CC(c3ccc(C)cc3)Nc3nc(N)nn32)c1 (stereo unspecified)	-1%	7%	4µM*[single pt active]	>57
CC1CCN(CC[C@@H]2CCCN2S(=O)(=O)c2cccc(O)c2)CC1	9%	-1%	-1%	>26
COc1ccccc1N1CCN(Cc2cc(Br)c(O)c3ncccc23)CC1	?	17%	2.5µM*[single pt active]	>57
O=c1[nH]cnc2scc(-c3cccs3)c12	/	-3%	-10%	>57
Cn1cc(C(=O)c2ccc(Cl)cc2)cc1-c1nc2ccccc2n1C	13µM*	18%	35%	>57
COc1cc(NC(=O)c2nnn(Cc3ccc(SC)cc3)c2N)cc(OC)c1	?	11%	4µM*[single pt active]	>57
Cc1cnc(CNc2cc(-c3ccc(N(C)C)cc3)ncn2)cn1	?	5%	30%	>57
CN(C)c1nc(-c2ccc3c(c2)OCO3)nc2ccccc12	-19%	10%	39%	>57
Cc1nc2ccccc2c2oc(C(=O)N3CCc4ccccc4C3)cc12	10µM*	2%	151%	>57
Cc1ccc(C)c(S(=O)(=O)Nc2ccccc2C(=O)Nc2cc(C)on2)c1	?	-4%	6.3µM*	>57
CC1CC(C)CN(S(=O)(=O)c2ccc(NC(=O)C3COc4ccccc4O3)cc2)C1 (stereo unspecified)	?	7%	16µM*[single pt active]	>57
SMILES	Anthrax LT inh	AmpC det inh	AmpC nodet inh	SmPrx2 inh
O=C=Nc1ccc(Cc2ccc(N=C=O)cc2)cc1 (tested in a mixture with another compound)	-7%[8 µM]	-4%[5.75 µM]	-10%[5.75 µM]	>57
COc1cccc(C2CC(c3ccccc3Cl)Nc3nc(N)nn32)c1 (stereo unspecified)	-8%	-3%	64%	>57
COc1cccc(-c2cc(C(=O)Nc3ccc(OC)c(OC)c3)no2)c1	-13%	-5%	32%	>57
O=c1c(-c2ccc(F)cc2)nc2cnc(N3CCOCC3)nc2n1C1CC1	?	5%	7%	>57
Cc1cc(-c2ccccc2)n2ncc(C#N)c2n1	-13%	13%	4µM*[single pt active]	>57
COc1cccc(-c2cc(C(=O)Nn3cnnc3)c3ccccc3n2)c1	-5%	12%	-9%	>57
CCn1c(NC(=O)c2cccc(Cn3cc(Cl)cn3)c2)nc2ccccc21	1%	19%	4µM*[single pt active]	>57
CCOC(=O)/C(C(C)=O)=C1\OC(=O)c2ccccc21	-4%	7.9µM*	13µM*	>57
CCOC(=O)C1CCN(CC(O)COc2ccc(C(C)=O)cc2)CC1 (stereo unspecified)	-11%	12%	3.2µM*[single pt active]	>57
CN1CC[C@@]23c4ccccc4N[C@H]1[C@]21CCN(C)[C@@H]3Nc2ccccc21	?	-3%[12.8 µM]	-8%[12.8 µM]	>57
CCOC(=O)CC1=NS(=O)(=O)c2ccccc2N1	-4%	14%	0%	>57
O=C(C1CCN(S(=O)(=O)c2cccc3cccnc23)CC1)N1CCCC1	21%	4%	-2%	>57
O=C(NCCN1CCCCCC1)c1ccc(CS(=O)(=O)c2ccc(Br)cc2)o1	?	8%	4µM*[single pt active]	>57
O=C(CSc1nnc(CNc2ccc(Cl)cc2)o1)Nc1nc2ccccc2s1	-4%	0%	4µM*[single pt active]	>57
O=C(NCCc1ccccc1)C1CCCN(S(=O)(=O)c2cnc[nH]2)C1 (stereo unspecified)	-3%	4%	4%	>57
CNc1ccc2oc(C[C@@H]3O[C@@]4(CC[C@H]3C)O[C@@H]([C@@H](C)C(=O)c3ccc[nH]3)[C@@H](C)C[C@H]4C)nc2c1C(=O)O	?	-11%	6%	>57
CC(C)(C)OC(=O)NCCc1nnc(S(=O)(=O)Cc2ccc(Cl)cc2Cl)o1	?	0.016µM*	0.04µM*	>57
COC(=O)c1nnn(Cc2ccccc2)c1N	7%	-1%	-2%	>57
Cc1ccccc1-c1cncnc1N1CCN(C)CC1	-6%	14%	0%	>57
O=C(c1cccc(F)c1)N1CCC[C@@]2(CCN(C(c3ccccc3)c3ccccc3)C2)C1	11%	15%	-5%	>57
CC(C)C[C@@H](CC(=O)N[C@H](CC(=O)N[C@@H]1CCCC[C@H]1C(=O)N[C@H](CC(=O)N[C@@H](CCC(=O)O)CC(=O)O)Cc1c[nH]c2ccccc12)C(C)C)NC(=O)[C@@H]1CCCC[C@H]1N	-17%	-9%	142%	>57
Cc1n[nH]c(C)c1S(=O)(=O)N1CCCC(C(=O)NC2CCCc3ccccc32)C1 (stereo unspecified)	-10%	11%	4µM*[single pt active]	>57
CC1CCCCN1CCNC(=O)c1cc2c(-c3ccccc3F)nn(C)c2s1 (stereo unspecified)	7.9µM*	10%	4µM*[single pt active]	>57
CN1CCN(c2ncncc2-c2cccnc2)CC1	-16%	-2%	4%	>57
COc1cc2nc(N3CCN(C(=O)[C@@H]4COc5ccccc5O4)CC3)nc(N)c2cc1OC	?	-6%[12.8 µM]	30%[12.8 µM]	>57
CCc1ccc(N2CSC3=C(C#N)C(c4cccs4)CC(=O)N3C2)cc1 (stereo unspecified)	-29%	-6%	-13%	>57

Source: PubChem (National Center for Advancing Translational Sciences (NCATS))
